For 32 molecules, inhibition results are on record in ChEMBL document CHEMBL3433997, “St. Jude Leishmania screening dataset” (2016).

What all share (assay type): functional
Assay [1] addresses Solute carrier family 2, facilitated glucose transporter member 1 (Homo sapiens) (UniProt P11166). In words: ST_JUDE_LEISH: Cytotoxicity at 2uM final concentration against transgenic Leishmania Mexicana promastigotes LmGLUT1 that are glucose transport deficient and complemented with the human glucose transporter GLUT1. Activity is measured by DNA content using SYBR green in vitro.

The target in assay [2] is Hexose transporter 1 (Plasmodium falciparum) (UniProt O97467). Put plainly: ST_JUDE_LEISH: Cytotoxicity at 2uM final concentration against transgenic Leishmania Mexicana promastigotes LmPfHT that are glucose transport deficient and complemented with the Plasmodium falciparum hexose transporter. Activity is measured by DNA content using SYBR green in vitro.
Assay [3] has as its target Glucose transporter (Leishmania mexicana) (UniProt O61059). Put plainly: ST_JUDE_LEISH: Cytotoxicity at 2uM final concentration against transgenic Leishmania Mexicana promastigotes LmGT2 that are glucose transport deficient and complemented with the L. Mexicana glucose transporter 2. Activity is measured by DNA content using SYBR green in vitro.

What is called inhibition is the change of the read-out against control, counted positive when it falls.

Values joined by “and” are separate entries in the source; they are usually repeats but may differ in a detail not shown here. Equal entries are not always repeated.

Solute carrier family 2, facilitated glucose transporter member 1 (Homo sapiens), sequence (P11166 whole entry): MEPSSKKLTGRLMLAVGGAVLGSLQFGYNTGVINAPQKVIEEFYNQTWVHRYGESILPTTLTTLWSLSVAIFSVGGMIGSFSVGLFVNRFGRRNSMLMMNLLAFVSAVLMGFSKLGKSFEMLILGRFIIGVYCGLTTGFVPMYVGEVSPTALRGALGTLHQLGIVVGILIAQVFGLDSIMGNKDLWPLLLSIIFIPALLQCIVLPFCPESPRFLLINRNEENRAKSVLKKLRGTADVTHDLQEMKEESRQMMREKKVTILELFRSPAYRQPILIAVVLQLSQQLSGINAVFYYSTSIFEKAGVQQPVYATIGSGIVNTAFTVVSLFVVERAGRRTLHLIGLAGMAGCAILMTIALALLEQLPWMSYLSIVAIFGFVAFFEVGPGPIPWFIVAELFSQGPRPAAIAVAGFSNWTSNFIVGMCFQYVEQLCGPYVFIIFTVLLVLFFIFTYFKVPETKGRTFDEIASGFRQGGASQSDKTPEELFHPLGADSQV

With `C[C@H](Cc1ccc(OCCCCCCOc2ccccc2)cc1)NC[C@H](O)c1cccc(Cl)c1`, the inhibition in assay [1] was -0.31%; in assay [2], -0.04%; in assay [3], -0.25%.
With `CC(C)CNCc1cccc(-c2cccc(CN(C(=O)Nc3ccccc3)C3CCN(Cc4ccccc4)CC3)c2)c1`, the inhibition is 1.9% in assay [1], 1.81% in assay [2] and 5.06% in assay [3].
Taken in the same sequence, the figures for `CCCCCc1cc(O)c2c3c(c(=O)oc2c1)CN(C)CC3` were 2.93%, 2.18% and 1.87%.
For `COC(=O)c1ccc(CC(C)NCC(O)c2cccc(Oc3cccc(C(F)(F)F)c3)c2)cc1` (stereo unspecified), the inhibition in assay [1] amounted to 8.83%; in assay [2], 6.86%; in assay [3] it was 6.56%.
Taken in the same sequence, the figures for `Cc1[nH]c2cc(Cl)ccc2c1C1=CCN(CCN2CCOc3c(Br)cccc3C2=O)CC1` were 5.36%, 5.27% and 6.71%.
On to `CC(Cc1ccc(NC(=O)[C@H](C)NCCc2cccc(Cl)c2)cc1)NCCc1cccc(Cl)c1` (stereo partly specified), for which the inhibition in assay [1] came out at 2.86%; in assay [2], 0.1%; in assay [3], 0.22%.
As to `Cc1ccc(/C=C/C(=O)NC2CCC(CN3CCC(c4c[nH]c5ccccc45)CC3)CC2)cc1C` (stereo unspecified), the inhibition is 3.87% and 0.74% in assay [1]; 3.35% and 0.58% in assay [2]; -0.3% and -2.39% in assay [3].
For the molecule `COc1cccc(CN2CCC(CCOC(c3ccccc3)c3ccc(Cl)cc3)CC2)c1O` (stereo unspecified), the inhibition is 26.2% in assay [1], 26.5% in assay [2] and 12.5% in assay [3].
As for `CCCCn1c(C)c(C(=O)OCC)c2cc(OC(C)=O)c(Br)cc21`, the inhibition in assay [1] worked out at 1.92%; in assay [2], 1.76%; in assay [3], 3.29%.
Regarding `CC[C@H]1CN2CC[C@H]1C[C@H]2[C@H](O)c1cc(N2CCC3CCCCC3C2)nc2ccc(OC)cc12` (stereo partly specified), the inhibition was found to be 3.3% in assay [1], 4.42% in assay [2] and 3.38% in assay [3].
With `Cc1cc(NC(=O)[C@@H](Nc2ccc(C#N)c3ccccc23)C2CCCCC2)ccc1F`, the inhibition is -1.97% in assay [1], -0.16% in assay [2] and -0.25% in assay [3].
For the molecule `C[C@@H]1C[C@@H]([C@H](O)CC2CC(=O)NC(=O)C2)C(=O)[C@@H](C)C1`, the inhibition was 90% in assay [1], 90.8% in assay [2] and 88.7% in assay [3].
As to `O=C(/C=C/c1ccc(Cl)c(Cl)c1)NC1CCC(CN2CCC(c3c[nH]c4cc(O)ccc34)CC2)CC1` (stereo unspecified), the inhibition in assay [1] is 3.03%; in assay [2], 0.88%; in assay [3], -0.33%.
On to `CN(C)c1cccc(NC(=O)N[C@H]2N=C(c3ccccc3)c3ccccc3N(CC(=O)N3CCCC3)C2=O)c1`, for which the values for the inhibition in assay [1], in assay [2] and in assay [3] were 2.85%, 2.62% and 2.53%, respectively.
As for `Cc1cc2ccc(CNCCc3ccccc3Br)cc2nc1N`, the values for the inhibition in assay [1], in assay [2] and in assay [3] were 3.28%, 2.77% and 3.87%, respectively.
Turning to `CC[C@H]1CN2CCc3cc(OC)c(OC)cc3[C@@H]2C[C@@H]1C[C@H]1NCCc2cc(OC)c(OC)cc21`, the inhibition in assay [1] was 96.8%; in assay [2], 94%; in assay [3], 90.3%.
As for `Cc1ccc(CC(C)NCC(O)c2cccc(C(F)(F)F)c2)cc1` (stereo unspecified), the inhibition in assay [1] is 1.64% and 2.89%; in assay [2], 4.33% and 0.46%; in assay [3], 1.68% and 0.49%.
On to `Cn1nc(C(F)(F)F)cc1-c1ccc(C(=O)NC2CCC(CN3CCC(c4c[nH]c5ccccc45)CC3)CC2)s1` (stereo unspecified), for which the inhibition in assay [1] is 6.48%; in assay [2] it was 4.44%; in assay [3], 2.24%.
Regarding `CN(C)c1cccc(CN2CC=C(c3c[nH]c4ccc(Cl)cc34)CC2)c1`, the values for the inhibition in assay [1], in assay [2] and in assay [3] were 8.22%, 6.95% and 4.91%, respectively.
Taken in the same sequence, the figures for `CC(Cc1ccc(Oc2ccc(Cl)cc2)cc1)NCC(O)c1cccc(Cl)c1` (stereo unspecified) were -2.67%, -2.38% and -1.74%.
As for `Brc1cnc(NC2=NCCN2)c(Br)c1`, the results for the inhibition in assay [1], in assay [2] and in assay [3] were 2.63%, 3.41% and 3.27%, respectively.
`CN(c1cc(NC(=O)c2cccs2)ccn1)C1CCN(Cc2cccc(C#N)c2)CC1`: the inhibition turned out to be 8.2% in assay [1], 9.92% in assay [2] and 8.95% in assay [3].
Take `COc1ccc2[nH]cc(C3CC4CCC(C3)N4CCC3CCN(C(=O)/C=C/c4ccc(Cl)c(Cl)c4)CC3)c2c1` (stereo unspecified): the inhibition was -0.2% in assay [1], 1.01% in assay [2] and 0.71% in assay [3].
Turning to `COc1ccc(CC(C)NCC(O)c2cccc(C(F)(F)F)c2)cc1F` (stereo unspecified), the results for the inhibition in assay [1], in assay [2] and in assay [3] were 1.15%, 1.15% and 0.11%, respectively.
For `CC(C)C[C@H](Nc1ccc(C#N)c2ccccc12)C(=O)N[C@@H]1CCCc2ccccc21`, the inhibition was determined as 3.96% in assay [1], 1.88% in assay [2] and 1.15% in assay [3].
As to `O=C(/C=C/c1ccc(Cl)c(Cl)c1)NC1CCC(CN2CCC(c3c[nH]c4ccccc34)CC2)CC1` (stereo unspecified), the inhibition in assay [1] is 2.35%; in assay [2], 1.2%; in assay [3], 1.83%.
For the molecule `COCCNCc1cccc(-c2cccc(CN(C(=O)Nc3ccccc3)C3CCN(Cc4ccccc4)CC3)c2)c1`, the inhibition in assay [1] is 3.2%; in assay [2], 2.07%; in assay [3], 1.33%.
With `CC[C@H]1CN2CC[C@H]1C[C@H]2[C@H](O)c1cc(-c2ccc(OC(F)(F)F)cc2)nc2ccc(OC)cc12`, the inhibition in assay [1] stood at 4.51%; in assay [2], 2.38%; in assay [3] it was 3.6%.
`CC[C@H]1CN2CC[C@@H]1C[C@H]2[C@H](O)c1cc[n+]([O-])c2ccc(OC)cc12`: the inhibition in assay [1] is -2.84%; in assay [2], -0.91%; in assay [3], -1.06%.
`O=C(C=C1c2ccccc2-c2ccccc21)NC1CCC(CN2CCC(c3c[nH]c4ccccc34)CC2)CC1` (stereo unspecified): the inhibition in assay [1] is 0.2% and -2.16%; in assay [2], 0.36% and -1.31%; in assay [3], -0.17% and -1.28%.
As for `CC(C)CNCc1ccc(-c2ccc(CN(C(=O)Nc3ccccc3)C3CCN(Cc4ccccc4)CC3)cc2)cc1`, the inhibition came out at 3.1% in assay [1], 2.41% in assay [2] and 4.94% in assay [3].
In the case of `COCCNCc1cccc(-c2ccc(CN(C(=O)Nc3ccccc3)C3CCN(Cc4ccccc4)CC3)cc2)c1`, the figures for the inhibition in assay [1], in assay [2] and in assay [3] were 2.81%, 0.8% and 2.73%, respectively.
